Results: the supplement of paper PMC9492666
Structures can show the parent of a compound that is named as a salt.

Key:
HCC1937 = assay: relative cell viability, compound + erastin, vs DMSO (fraction of DMSO control); higher = less growth inhibition; details: 72 h
MDA-MB-231 = assay: as above; details: 72 h
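Note: viability read by CCK-8 kit in 96-well plates, part of a combination screen pairing lipid-metabolism-targeting compounds with erastin.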

SMILES	relative cell viability (HCC1937)	relative cell viability (MDA-MB-231)
NC(CO)C(=O)O (racemic) [DL-Serine] + CCOc1ccccc1-n1c(C(C)N2CCN(C(=O)COc3ccc(Cl)cc3)CC2)nc2ccccc2c1=O [erastin]	0.667	0.62
COc1ccc(-c2cc(=O)c3c(O)c(OC)c(OC)c(OC)c3o2)cc1OC + CCOc1ccccc1-n1c(C(C)N2CCN(C(=O)COc3ccc(Cl)cc3)CC2)nc2ccccc2c1=O [erastin]	0.573	0.784
Cc1cc([N+](=O)[O-])ccc1NS(=O)(=O)c1cc(Cl)ccc1Cl + CCOc1ccccc1-n1c(C(C)N2CCN(C(=O)COc3ccc(Cl)cc3)CC2)nc2ccccc2c1=O [erastin]	0.585	0.616
CC(C)c1nc(N(C)S(C)(=O)=O)nc(-c2ccc(F)cc2)c1/C=C/[C@@H](O)C[C@@H](O)CC(=O)O [Rosuvastatin] + CCOc1ccccc1-n1c(C(C)N2CCN(C(=O)COc3ccc(Cl)cc3)CC2)nc2ccccc2c1=O [erastin]	0.656	0.781
O=c1c(-c2ccc(O)cc2)coc2cc(O)ccc12 [Daidzein] + CCOc1ccccc1-n1c(C(C)N2CCN(C(=O)COc3ccc(Cl)cc3)CC2)nc2ccccc2c1=O [erastin]	0.827	0.619
COc1c(/C=C/C(=O)c2ccc(O)cc2)ccc(O)c1CC=C(C)C + CCOc1ccccc1-n1c(C(C)N2CCN(C(=O)COc3ccc(Cl)cc3)CC2)nc2ccccc2c1=O [erastin]	0.58	0.749
O=C(NNc1ccccc1)c1ccncc1 [PluriSln 1] + CCOc1ccccc1-n1c(C(C)N2CCN(C(=O)COc3ccc(Cl)cc3)CC2)nc2ccccc2c1=O [erastin]	0.518	0.696
CC(C)Cc1ccc([C@H](C)C(=O)O)cc1 [Dexibuprofen] + CCOc1ccccc1-n1c(C(C)N2CCN(C(=O)COc3ccc(Cl)cc3)CC2)nc2ccccc2c1=O [erastin]	0.901	0.642
COc1ccc(-c2coc3cc(O)cc(O)c3c2=O)cc1 [Biochanin A] + CCOc1ccccc1-n1c(C(C)N2CCN(C(=O)COc3ccc(Cl)cc3)CC2)nc2ccccc2c1=O [erastin]	0.589	0.559
Cc1cc(SCc2sc(-c3ccc(C(F)(F)F)c(F)c3)nc2C)ccc1OCC(=O)O + CCOc1ccccc1-n1c(C(C)N2CCN(C(=O)COc3ccc(Cl)cc3)CC2)nc2ccccc2c1=O [erastin]	0.849	0.799
O=S(=O)(Nc1ccc(C(O)(C(F)(F)F)C(F)(F)F)cc1)c1cccs1 + CCOc1ccccc1-n1c(C(C)N2CCN(C(=O)COc3ccc(Cl)cc3)CC2)nc2ccccc2c1=O [erastin]	0.652	0.568
CN(CCOc1ccc(CC2SC(=O)NC2=O)cc1)c1ccccn1 (centres undefined) [Rosiglitazone HCl] + CCOc1ccccc1-n1c(C(C)N2CCN(C(=O)COc3ccc(Cl)cc3)CC2)nc2ccccc2c1=O [erastin]	0.619	0.774
CC(C)(Oc1ccc(C(=O)c2ccc(Cl)cc2)cc1)C(=O)O [Fenofibric acid] + CCOc1ccccc1-n1c(C(C)N2CCN(C(=O)COc3ccc(Cl)cc3)CC2)nc2ccccc2c1=O [erastin]	0.677	0.915
CCc1ccc(N(CC(C)C)S(=O)(=O)c2ccc(OCC3CCOCC3)c(CO)c2)cc1 + CCOc1ccccc1-n1c(C(C)N2CCN(C(=O)COc3ccc(Cl)cc3)CC2)nc2ccccc2c1=O [erastin]	0.508	0.604
COc1ccc(-c2c[nH]c3nccc(-c4ccsc4)c23)c(OC)c1 + CCOc1ccccc1-n1c(C(C)N2CCN(C(=O)COc3ccc(Cl)cc3)CC2)nc2ccccc2c1=O [erastin]	0.675	0.834
O=C(O)Cn1nnc(-c2cc(N3CCC(Oc4cc(F)ccc4Br)CC3)no2)n1 + CCOc1ccccc1-n1c(C(C)N2CCN(C(=O)COc3ccc(Cl)cc3)CC2)nc2ccccc2c1=O [erastin]	0.529	0.679
CN1CCN(c2ccc(/C=C(\C#N)c3ccccc3Br)cc2)CC1 [DG172 (dihydrochloride)] + CCOc1ccccc1-n1c(C(C)N2CCN(C(=O)COc3ccc(Cl)cc3)CC2)nc2ccccc2c1=O [erastin]	0.672	0.608
